PubChem BioAssay (Tox21)
Unmarked numbers belong to inactive results. Inconclusive results are not listed. Where a call stands in place of a potency, no number is given. Active and inactive are the calls of the source. Unless noted, calls follow the shape of the dose curve; as a rule, active = well fitted curve in the direction sought with a large enough effect in the repeat runs; inconclusive = weak or mixed curves; inactive = no such curve, though single readings can be large; an effect the other way counts as inactive or inconclusive.

Columns and labels:
[1] = qHTS assay to identify small molecule antagonists of the sonic hedgehog signaling (Shh) pathway (AID 1259369; calls by dose curve; also: nearly all actives have a fitted effect of over 45% in size; also: potency is read from the fitted curve at half-maximal effect)
Outline: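 Gli1 transcriptional reporter (firefly Luc) in NIH/3T3 background, conditioned-medium activated. 24hr exposure, luminescence endpoint.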

[2] = biological target: Estrogen receptor beta (Homo sapiens) (UniProt Q92731); assay: qHTS assay to identify small molecule agonists of the estrogen receptor beta (ER-beta) signaling pathway (AID 1259377; active = well fitted activation curve with a large enough effect in the signal ratio in the repeat runs, not every such curve was filed as active; the % refers to the signal ratio)
Chain of Estrogen receptor beta (Homo sapiens) (Q92731 whole entry, looked up): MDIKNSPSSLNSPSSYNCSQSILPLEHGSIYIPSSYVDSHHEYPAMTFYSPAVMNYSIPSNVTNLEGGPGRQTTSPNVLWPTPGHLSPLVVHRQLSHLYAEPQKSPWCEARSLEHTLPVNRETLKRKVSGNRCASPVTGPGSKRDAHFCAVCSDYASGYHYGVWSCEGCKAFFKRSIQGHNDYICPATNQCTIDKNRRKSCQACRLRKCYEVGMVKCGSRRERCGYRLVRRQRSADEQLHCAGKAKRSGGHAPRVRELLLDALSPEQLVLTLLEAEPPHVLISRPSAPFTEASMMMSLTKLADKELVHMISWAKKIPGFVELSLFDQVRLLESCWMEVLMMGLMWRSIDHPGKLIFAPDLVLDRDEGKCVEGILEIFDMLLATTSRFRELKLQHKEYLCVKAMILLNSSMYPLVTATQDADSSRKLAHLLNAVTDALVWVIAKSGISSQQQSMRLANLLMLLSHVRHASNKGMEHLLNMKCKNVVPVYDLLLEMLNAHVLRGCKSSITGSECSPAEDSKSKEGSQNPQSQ
Outline: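 Beta-lactamase reporter readout: fluorescence of LiveBLAzer B/G FRET substrate after 2 h at room temperature, following 16 h compound treatment of ER-beta-UAS-bla HEK293T cells at 37C in 2% charcoal-stripped FBS medium.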

[3] = biological target: Estrogen receptor beta (Homo sapiens) (UniProt Q92731); assay: qHTS assay to identify small molecule antagonists of the estrogen receptor beta (ER-beta) signaling pathway (AID 1259378; active = well fitted inhibition curve with a large enough effect in the signal ratio in the repeat runs, not every such curve was filed as active; the % refers to the signal ratio; also: potency is read from the fitted curve at half-maximal effect)
Outline: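 ER-beta-UAS-bla HEK293T cells in 2% charcoal-stripped FBS medium treated with compound plus 1nM final 17-beta-estradiol for 16 hr at 37C. Beta-lactamase reporter read by FRET substrate fluorescence after 2 hours at room temperature.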

[4] = qHTS assay to identify small molecule agonists of the androgen receptor (AR) signaling pathway in the presence of an antagonist - cell viability counter screen (AID 1259379); also: nearly all actives have a fitted effect of over 25% in size; also: potency is read from the fitted curve at half-maximal effect
Outline: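 Counter screen for cell viability run in parallel with the AR agonist-mode luciferase assay. MDA-kb2 cells were co-treated with nilutamide (3.0uM final) and compounds, then incubated 16 hr at 37C, and CellTiter-Fluor fluorescence was measured.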

[5] = qHTS assay to identify small molecule agonists of the estrogen receptor beta (ER-beta) signaling pathway - cell viability counter screen (AID 1259380); also: nearly all actives have a fitted effect of over 30% in size; also: potency is read from the fitted curve at half-maximal effect
Outline: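 In this qHTS counter screen, HEK293T cells carrying an ER-beta/UAS beta-lactamase reporter, grown in 2% charcoal-stripped FBS, received compound for 16 hr; ATP-based CellTiter-Glo luminescence was then read after 30 min at room temperature.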

[6] = qHTS assay to identify small molecule antagonists of the estrogen receptor beta (ER-beta) signaling pathway - cell viability counter screen (AID 1259382); also: series mostly up to about 92 µM; nearly all actives have a fitted effect of over 55% in size
Outline: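 HEK293T ER-beta-UAS-bla, 2% charcoal-stripped FBS; compounds + 1nM E2 16 hr 37C; CellTiter-Glo luminescence, 30 min RT.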

[7] = qHTS assay to identify small molecule agonists or antagonists of the thyroid stimulating hormone receptor (TSHR) signaling pathway - wild type cell line counter screen (AID 1259384; calls by dose curve)
Outline: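 Wild-type Hek293 cells, 800/well, 18 h at 37C, then compound with Ro20-1724 for 30 min RT. cAMP by HTRF (cAMP-d2/anti-cAMP cryptate), 1 h RT, fluorescence read. 15 concentrations, triplicates.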

[8] = biological target: Thyrotropin receptor (Homo sapiens) (UniProt P16473); assay: qHTS assay to identify small molecule antagonists of the thyroid stimulating hormone receptor (TSHR) signaling pathway (AID 1259385; calls by dose curve; also: nearly all actives have a fitted effect of over 20% in size)
Chain of Thyrotropin receptor (Homo sapiens) (P16473 whole entry, looked up): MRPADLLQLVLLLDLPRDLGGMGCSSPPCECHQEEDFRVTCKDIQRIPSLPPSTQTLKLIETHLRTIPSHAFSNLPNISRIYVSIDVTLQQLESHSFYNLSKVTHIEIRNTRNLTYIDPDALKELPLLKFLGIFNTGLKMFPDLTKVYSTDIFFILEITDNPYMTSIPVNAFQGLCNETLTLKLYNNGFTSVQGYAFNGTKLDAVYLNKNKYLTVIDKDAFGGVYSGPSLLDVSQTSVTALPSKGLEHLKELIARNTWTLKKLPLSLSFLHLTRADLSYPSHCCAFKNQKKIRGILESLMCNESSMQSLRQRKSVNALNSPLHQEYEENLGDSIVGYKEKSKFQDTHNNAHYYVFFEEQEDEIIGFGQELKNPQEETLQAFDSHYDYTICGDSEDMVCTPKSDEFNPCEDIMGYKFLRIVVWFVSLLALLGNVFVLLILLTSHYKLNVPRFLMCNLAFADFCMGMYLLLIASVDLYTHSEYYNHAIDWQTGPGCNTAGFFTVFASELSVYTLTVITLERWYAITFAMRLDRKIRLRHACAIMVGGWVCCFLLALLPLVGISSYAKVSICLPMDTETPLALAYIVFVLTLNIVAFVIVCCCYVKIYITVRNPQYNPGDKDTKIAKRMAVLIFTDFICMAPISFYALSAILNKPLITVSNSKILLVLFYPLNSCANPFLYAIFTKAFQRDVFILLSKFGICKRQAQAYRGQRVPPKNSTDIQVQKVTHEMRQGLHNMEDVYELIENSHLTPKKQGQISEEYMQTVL
Outline: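 TSHR-HEK293 cells (800/well) plated 18 h, then compounds with Ro20-1724 and TSH at 1.5 ng/mL final, 30 min at room temperature. cAMP quantified by HTRF (cAMP-d2/anti-cAMP-cryptate, 1 h); 15 concentrations in triplicate.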

[9] = qHTS assay to identify small molecule agonists of the estrogen receptor alpha (ER-alpha) signaling pathway in the presence of an antagonist - cell viability counter screen (AID 1259386);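 also: series mostly up to about 92 µM; cells exposed to compounds for 22 h at 37 °C before the viability read; nearly all actives have a fitted effect of over 30% in size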
Outline: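 Steps: 5-day stripped-FBS culture; seed and incubate 24hr; add ICI-182,780 (10.0nM final); pin 15-point compound titration; incubate 22hr at 37C; add CellTiter-Fluor at 21hr; read fluorescence.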

[10] = biological target: Progesterone receptor (Homo sapiens) (UniProt P06401); assay: qHTS assay to identify small molecule agonists of the progesterone receptor (PR) signaling pathway (AID 1346784; calls by dose curve; also: nearly all actives have a fitted effect of over 30% in size)
Chain of Progesterone receptor (Homo sapiens) (P06401 whole entry, looked up): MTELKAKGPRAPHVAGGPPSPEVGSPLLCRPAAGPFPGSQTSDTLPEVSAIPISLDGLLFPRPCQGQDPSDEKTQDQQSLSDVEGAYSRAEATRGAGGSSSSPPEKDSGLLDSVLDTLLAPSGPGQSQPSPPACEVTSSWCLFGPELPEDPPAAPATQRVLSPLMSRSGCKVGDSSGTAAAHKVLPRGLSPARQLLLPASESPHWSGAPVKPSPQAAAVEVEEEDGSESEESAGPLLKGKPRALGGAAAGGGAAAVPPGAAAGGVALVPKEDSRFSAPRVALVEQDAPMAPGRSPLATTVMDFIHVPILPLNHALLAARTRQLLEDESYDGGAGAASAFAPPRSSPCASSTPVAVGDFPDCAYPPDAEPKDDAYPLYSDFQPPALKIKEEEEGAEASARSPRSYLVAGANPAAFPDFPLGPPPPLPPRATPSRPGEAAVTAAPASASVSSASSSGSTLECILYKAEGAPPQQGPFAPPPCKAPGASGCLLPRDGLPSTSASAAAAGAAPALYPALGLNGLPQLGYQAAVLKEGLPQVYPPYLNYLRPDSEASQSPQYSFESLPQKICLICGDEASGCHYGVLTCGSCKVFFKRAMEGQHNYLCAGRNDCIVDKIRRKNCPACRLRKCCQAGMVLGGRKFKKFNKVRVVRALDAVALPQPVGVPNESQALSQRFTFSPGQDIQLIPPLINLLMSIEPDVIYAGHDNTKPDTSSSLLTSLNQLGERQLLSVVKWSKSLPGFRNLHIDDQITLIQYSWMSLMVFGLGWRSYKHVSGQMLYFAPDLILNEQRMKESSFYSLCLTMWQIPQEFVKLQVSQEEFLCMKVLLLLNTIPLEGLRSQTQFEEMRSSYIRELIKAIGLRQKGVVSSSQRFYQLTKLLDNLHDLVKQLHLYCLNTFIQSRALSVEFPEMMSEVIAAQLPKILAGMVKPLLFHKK
Outline: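 HEK 293T PR-UAS-bla reporter cells, 2% charcoal-stripped FBS; 6 hr settle at 37C/5% CO2, compound (DMSO) 16 hr, LiveBLAzer B/G FRET substrate 2 hr RT, fluorescence intensity read.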

[11] = biological target: Progesterone receptor (Homo sapiens) (UniProt P06401); assay: qHTS assay to identify small molecule antagonists of the progesterone receptor (PR) signaling pathway (AID 1346795; active = well fitted inhibition curve with a large enough effect in the signal ratio in the repeat runs, not every such curve was filed as active; the % refers to the signal ratio)
Outline: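 Beta-lactamase reporter, HEK293T PR-UAS-bla line; 2% charcoal-stripped FBS; 6 hr pre-incubation, 37C/5% CO2. Compound + R5020 1 nM final, 16 hr. LiveBLAzer B/G FRET substrate, 2 hr RT; fluorescence intensity read.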

[12] = qHTS assay to identify small molecule antagonists of the progesterone receptor (PR) signaling pathway - cell viability counter screen (AID 1346798); also: series mostly up to about 92 µM; nearly all actives have a fitted effect of over 50% in size
Outline: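 Luminescence readout (CellTiter-Glo, 30 min, RT) of viability in PR-UAS-bla HEK293T cells exposed to compound and R5020 agonist for 16 hr at 37C, 5% CO2; run in the same wells as the beta-lactamase reporter read.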

[13] = qHTS assay to identify small molecule agonists of the progesterone receptor (PR) signaling pathway - cell viability counter screen (AID 1346799; calls by dose curve; also: nearly all actives have a fitted effect of over 45% in size)
Outline: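 HEK293T PR-UAS-bla, 3,000 cells/well, 2% charcoal-stripped FBS; 6 h settle, compound 16 h at 37C/5% CO2; LiveBLAzer 2 h RT, then CellTiter-Glo 30 min RT, luminescence read.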

[14] = qHTS assay to identify small molecule antagonists of the TGF-beta/Smad signaling pathway - cell viability counter screen (AID 1346824); also: nearly all actives have a fitted effect of over 50% in size
Outline: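 SBE-bla HEK 293T cells, incubated overnight, then compound plus 0.25 ng/mL TGF-beta1 (stock added) for 5 hr at 37 C. Viability was read in the same wells by CellTiter-Glo luminescence after 30 min at room temperature.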

[15] = qHTS assay to identify small molecule agonists of the TGF-beta/Smad signaling pathway (AID 1346859; active = well fitted activation curve with a large enough effect in the signal ratio in the repeat runs, not every such curve was filed as active; the % refers to the signal ratio; also: series mostly up to about 77 µM)
Outline: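 Read-out: fluorescence at 460 and 530 nm (405 nm excitation) after a 2 hr room-temperature incubation with beta-lactamase FRET substrate. SBE-bla HEK 293T cells had been treated with test compounds for 5 hr at 37 C.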

[16] = qHTS assay to identify small molecule agonists of the TGF-beta/Smad signaling pathway - cell viability counter screen (AID 1346829); also: top concentration of the series differs between compounds; nearly all actives have a fitted effect of over 45% in size
Outline: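 Same-well cytotoxicity: CellTiter-Glo added after the 2 hr room-temperature beta-lactamase substrate step, luminescence measured 30 min later; cells had 5 hr of compound at 37 C.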

[17] = biological target: Thyrotropin-releasing hormone receptor (Homo sapiens) (UniProt P34981); assay: qHTS assay to identify small molecule antagonists of the thyrotropin-releasing hormone receptor (TRHR) signaling pathway (AID 1346877; active = well fitted inhibition curve with a large enough effect in the repeat runs, not every such curve was filed as active; also: series mostly up to about 51 µM)
Chain of Thyrotropin-releasing hormone receptor (Homo sapiens) (P34981 whole entry, looked up): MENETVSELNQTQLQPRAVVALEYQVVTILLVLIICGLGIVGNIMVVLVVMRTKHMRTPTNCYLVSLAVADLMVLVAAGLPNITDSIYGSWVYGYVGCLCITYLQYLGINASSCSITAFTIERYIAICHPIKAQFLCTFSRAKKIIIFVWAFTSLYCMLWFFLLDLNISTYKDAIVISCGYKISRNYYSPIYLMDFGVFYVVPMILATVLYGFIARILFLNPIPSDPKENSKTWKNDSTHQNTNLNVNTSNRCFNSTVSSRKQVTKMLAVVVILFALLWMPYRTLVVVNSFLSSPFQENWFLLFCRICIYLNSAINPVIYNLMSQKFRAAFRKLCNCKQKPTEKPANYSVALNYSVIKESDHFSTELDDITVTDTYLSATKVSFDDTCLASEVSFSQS
Outline: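 Human TRHR in HEK293 cells; inhibition of the intracellular calcium rise triggered by 1 nM TRH was followed by fluorescence over 3 min. Compounds were run at 15 concentrations, three replicates each.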

[18] = biological target: Thyrotropin-releasing hormone receptor (Homo sapiens) (UniProt P34981); assay: qHTS assay to identify small molecule agonists of the thyrotropin-releasing hormone receptor (TRHR) signaling pathway (AID 1346891; calls by dose curve;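 also: HEK293 cells expressing TRHR with calcium dye readout; series mostly up to about 58 µM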)
Outline: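 HEK293/TRHR cells, 1500 per well, 18 h 37 °C; Ca dye 2 h 37 °C; pin-tool compound addition (agonist mode); kinetic fluorescence 3 min, 1 s reads; 15 concentrations, triplicate.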

[19] = biological target: Estrogen receptor (Homo sapiens) (UniProt P03372); assay: qHTS assay to identify small molecule agonists of the estrogen receptor alpha (ER-alpha) signaling pathway in the presence of an antagonist (AID 1259383; calls by dose curve; also: top concentration of the series differs between compounds; nearly all actives have a fitted effect of over 15% in size)
Chain of Estrogen receptor (Homo sapiens) (P03372 whole entry, looked up): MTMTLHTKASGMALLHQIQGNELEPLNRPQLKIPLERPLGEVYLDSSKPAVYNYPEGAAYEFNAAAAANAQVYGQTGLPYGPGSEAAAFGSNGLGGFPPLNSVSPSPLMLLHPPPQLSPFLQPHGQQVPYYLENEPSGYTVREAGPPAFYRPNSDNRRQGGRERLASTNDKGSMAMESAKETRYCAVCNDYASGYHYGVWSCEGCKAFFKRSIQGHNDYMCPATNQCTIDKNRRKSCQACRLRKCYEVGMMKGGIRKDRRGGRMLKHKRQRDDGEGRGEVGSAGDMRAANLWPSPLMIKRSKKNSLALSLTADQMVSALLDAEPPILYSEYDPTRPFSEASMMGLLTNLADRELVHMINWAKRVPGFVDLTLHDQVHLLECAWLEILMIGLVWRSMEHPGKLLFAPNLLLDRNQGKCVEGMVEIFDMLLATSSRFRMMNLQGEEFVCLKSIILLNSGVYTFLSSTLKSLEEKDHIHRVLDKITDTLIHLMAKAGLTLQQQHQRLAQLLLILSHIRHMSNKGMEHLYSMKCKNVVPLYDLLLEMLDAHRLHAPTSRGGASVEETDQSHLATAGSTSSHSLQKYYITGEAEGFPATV
Outline: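 ER-alpha agonism measured under antagonist challenge: 10.0nM ICI-182,780 (final) plus compound, 15 concentrations, 22hr, VM7Luc4E2 ERE-luciferase cells. Read by luminescence.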

SMILES	Potency [1]	Potency [2]	Potency [3]	Potency [4]	Potency [5]	Potency [6]	Potency [7]	Potency [8]	Potency [9]	Potency [10]	Potency [11]	Potency [12]	Potency [13]	Potency [14]	Potency [15]	outcome [16]	outcome [17]	Potency [18]	Potency [19]
CCCCOC(=O)CCCCCCCC(=O)OCCCC	inactive	inactive	inactive	inactive	inactive	inactive	inactive	inactive	inactive	inactive	inactive	inactive	inactive	inactive	inactive	–	–	–	–
O=C1OC(=O)C2C3C=CC(C3)C12 (stereo not given)	inactive	inactive	inactive	inactive	inactive	inactive	inactive	inactive	inactive	inactive	inactive	inactive	–	inactive	inactive	inactive	inactive	inactive	–
COC(C)(C)CCO	inactive	inactive	inactive	inactive	inactive	inactive	inactive	inactive	inactive	–	inactive	inactive	inactive	–	inactive	inactive	–	inactive	–
O=[N+]([O-])c1cccc(S(=O)(=O)O)c1	inactive	inactive	2.2 µM (active)	62.1 µM (active)	24.7 µM (active)	inactive	–	–	inactive	inactive	inactive	–	–	inactive	inactive	inactive	–	–	–
C=CCOC(=O)CCC1CCCCC1	inactive	inactive	inactive	inactive	inactive	inactive	inactive	inactive	inactive	–	inactive	inactive	inactive	inactive	inactive	inactive	–	inactive	–
CCOC(=O)c1cccnc1	inactive	inactive	inactive	inactive	inactive	inactive	inactive	inactive	inactive	inactive	inactive	inactive	inactive	inactive	inactive	inactive	inactive	inactive	–
C=CCOc1ccccc1OCC(O)CNC(C)C (stereo not given)	inactive	inactive	inactive	inactive	inactive	inactive	–	–	inactive	–	–	inactive	inactive	inactive	inactive	–	inactive	inactive	inactive
Cc1cc(C(=O)O)ccc1[N+](=O)[O-]	inactive	inactive	inactive	inactive	inactive	inactive	inactive	inactive	inactive	–	–	inactive	inactive	inactive	inactive	–	inactive	inactive	–
COc1ccc(C(=O)N2CCN(CC(=O)N3CCOCC3)CC2)cc1	inactive	inactive	inactive	inactive	inactive	inactive	inactive	inactive	inactive	inactive	inactive	inactive	inactive	inactive	inactive	inactive	inactive	inactive	–
CCCCCCCCO[C@@H]1O[C@H](CO)[C@@H](O)[C@H](O)[C@H]1O	inactive	inactive	inactive	inactive	inactive	inactive	inactive	inactive	inactive	inactive	inactive	inactive	inactive	inactive	inactive	–	inactive	inactive	–
CCC(C)(C)CC	inactive	inactive	inactive	inactive	inactive	inactive	–	–	inactive	inactive	inactive	inactive	inactive	inactive	inactive	inactive	–	–	–
CCn1cc(C(=O)O)c(=O)c2cnc(N3CCNCC3)nc21	inactive	inactive	inactive	inactive	inactive	inactive	–	–	inactive	inactive	inactive	inactive	inactive	inactive	inactive	inactive	inactive	inactive	–
O[C@@H](COc1cccc2ncccc12)CN1CCN(C2c3ccccc3[C@@H]3[C@H](c4ccccc42)C3(F)F)CC1 (stereo not given in full)	13.3 µM (active)	inactive	16.8 µM (active)	inactive	26.6 µM (active)	–	inactive	inactive	inactive	–	–	inactive	–	inactive	inactive	inactive	inactive	inactive	inactive
O=C1C(O)=C(O)C(=O)C(O)=C1O	inactive	inactive	inactive	inactive	inactive	inactive	inactive	inactive	inactive	–	inactive	–	–	inactive	inactive	inactive	–	–	–
